Records with an inconclusive call do not appear. Activity calls are given as the source filed them. The call rests on the fitted dose curve; in most records, active means well fitted inhibition curve with a large enough effect; inconclusive means small, poorly fitted or top-dose-only effect; inactive means flat fitted curve, though single readings scatter.
Legend:
Assay in all cases: qHTS profiling for inhibitors of Plasmodium falciparum proliferation (AID 504749); further: nearly all actives have a fitted effect of over 60% in size
Conditions in all cases: P. falciparum in erythrocytes, SYBR Green DNA, 72 h; series mostly up to 28.7 µM
[1] = tested on: ATS95
Procedure, shortened: (§1)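 P. falciparum-infected erythrocytes (0.3% parasitemia, 2.5% hematocrit final) were exposed to compounds for 72 h at 37 C in 5% CO2, then lysed with SYBR Green buffer overnight at room temperature; parasite DNA fluorescence was normalized to artemisinin and DMSO controls.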

[2] = tested on: C2A
Procedure, shortened: as §1

[3] = tested on: CP185
Procedure, shortened: as §1

[4] = tested on: CP238
Procedure, shortened: as §1

[5] = tested on: CP250
Procedure, shortened: as §1

[6] = tested on: CP256
Procedure, shortened: as §1

[7] = tested on: CP265
Procedure, shortened: as §1

[8] = tested on: CP268
Procedure, shortened: as §1

[9] = tested on: CP269
Procedure, shortened: as §1

[10] = tested on: CP286
Procedure, shortened: as §1

[11] = tested on: CP305
Procedure, shortened: as §1

[12] = tested on: CP329
Procedure, shortened: as §1

[13] = tested on: CP335
Procedure, shortened: as §1

[14] = tested on: DIV30
Procedure, shortened: as §1

[15] = tested on: ECU
Procedure, shortened: as §1

[16] = tested on: P93_24
Procedure, shortened: as §1

[17] = tested on: PAD
Procedure, shortened: as §1

[18] = tested on: PC26
Procedure, shortened: as §1

[19] = tested on: SC27B
Procedure, shortened: as §1

[20] = tested on: TAB109
Procedure, shortened: as §1

Measured: Potency

C[C@@H](C(=O)O)c1ccc(-c2ccccc2)c(F)c1
inactive: all assays above

— PubChem BioAssay (NCATS)
